In PubChem BioAssay:
Records with an inconclusive call do not appear. Calls of active or inactive are those of the source.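 How the source made its calls, unless noted: active means normalized viability below 100% at a tested concentration; inactive means the rest.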

Assays:
[1] = viability loss in pontine glioma line – cell-based, JHH-DIPG-1, MIPE4.0, CellTiter-Glo, qHTS, dose response (AID 1347062; cut-off not given, nearly all actives have AC50 up to about 27 µM;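 on AC50: cells exposed to compound for two days before readout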); settings: JHH-DIPG-1 viability, CellTiter-Glo ATP luminescence
[2] = viability loss in pontine glioma line – cell-based, SU-DIPG-IV, MIPE4.0, CellTiter-Glo, qHTS, dose response (AID 1347063; cut-off not given, nearly all actives have AC50 up to about 30 µM;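 further: compound exposure lasted 48 hours before the viability readout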); settings: CellTiter-Glo ATP luminescence
[3] = viability loss in pontine glioma line – cell-based, SU-DIPG-XIII, MIPE5.0, CellTiter-Glo, qHTS, dose response (AID 1347064; cut-off not given, nearly all actives have AC50 up to about 23 µM;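 on AC50: cells exposed to compound for 48 hours before the viability read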); settings: CellTiter-Glo ATP luminescence
[4] = viability loss in pontine glioma line – cell-based, SU-DIPG-XXV, MIPE5.0, CellTiter-Glo, qHTS, dose response (AID 1347065; cut-off not given, nearly all actives have AC50 up to about 26 µM;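 further: cells exposed to compound for 48 hours before ATP readout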); settings: CellTiter-Glo ATP luminescence
[5] = growth inhibition of DIPG cells – cell-based, MIPE4.0 library, CellTiter-Glo luminescence, qHTS (AID 1347066; cut-off not given, nearly all actives have AC50 up to about 30 µM;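 further: cells exposed to compound for 48 hours before readout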); settings: SU-DIPG-VI viability, CellTiter-Glo ATP luminescence
[6] = JHH-DIPG-1 glioma cell viability, MIPE5.0 library, CellTiter-Glo luminescence, qHTS (AID 1347067; cut-off not given, nearly all actives have AC50 up to about 26 µM;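 further: cells exposed to compound for 48 hours before readout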); settings: JHH-DIPG-1 glioma viability, CellTiter-Glo ATP luminescence
[7] = growth inhibition of DIPG cells – cell-based, MIPE5.0 library, qHTS (AID 1347068; cut-off not given, nearly all actives have IC50 up to about 30 µM;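 on IC50: cells exposed to compound for 48 hours before viability readout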); settings: SU-DIPG-XXV viability
[8] = viability loss with induced miR-34 in A549 – imaging, A549 dox-inducible miR-34, nuclei and caspase counts, primary screen (AID 1347080;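 active means compounds whose cell count with miR-34 switched on is under 0.7 times the count with it off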); settings: A549 miR-34 inducible, Hoechst nuclei count, 48 h
[9] = compounds altering HSF1 focus formation in cells – imaging, Selleck Cancer Library (AID 1347162; in the data active means plate-normalised HSF1 focus index below about 0.46); settings: human cells, HSF1 nuclear foci imaging, at 10 µM; SSMD: measured here: HSF1 foci SSMD mean; cell count: measured here: cell number; plate-normalised HSF1 focus index: stronger effect = lower value
[10] = MELAS cybrid and Rieske KO viability enhancers – cell-based, MELAS cybrids, Rieske KO mouse fibroblasts, CellTiter-Glo, primary screen (AID 1508586;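 active means mean z-score across replicates of 1.96 or higher in either the MELAS or the Rieske mutant cell line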;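 further: z relative to plate mean and SD of compound and empty wells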); settings: low glucose
[11] = drug combination growth inhibition, ovarian cancer – cell-based, oncology-focused library, rucaparib conditional, profiling panel (AID 1508598); settings: patient-derived ovarian cancer cells, CellTiter-Glo viability, 144 h, stronger effect = lower value
[12] = viability loss in pontine glioma line – cell-based, SU-DIPG-XIII, MIPE4.0, CellTiter-Glo, qHTS, dose response (AID 1347061; cut-off not given, nearly all actives have AC50 up to about 37 µM;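 further: cells exposed to compound for 48 hours before readout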); settings: CellTiter-Glo ATP luminescence
[13] = liver-stage malaria parasite load reduction – cell-based, known kinase inhibitor set, luminescence, hepatoma host viability (AID 624392; call rule not given here;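 further: infected cells incubated roughly two days before readout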); settings: Plasmodium liver stage in hepatoma cells, luciferase luminescence, concentration not given here; liver cell % of control: measured here: host liver cell viability; parasite % of control: stronger effect = lower value
[14] = compounds altering circadian rhythm period length – cell-based, LOPAC library, luminescence reporter (AID 2774; call rule not given here;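 further: values are relative to mean of DMSO wells on each plate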); settings: circadian reporter cells, at 7 µM, actives lie on both sides
[15] = blockers of cellular phospholipid synthesis – cell-based, LOPAC library, screen 4, primary screen (AID 1347384; call rule not given here); settings: animal cells, phospholipid biosynthesis inhibition screen; at 10 µM
[16] = stronger effect = lower value, cell number ratio, induced over uninduced
[17] = measured here: relative caspase fold change +Dox/-Dox
[18] = measured here: total cells with miR-34 induction, stronger effect = lower value
[19] = measured here: total cells without miR-34 induction
[20] = MELAS cybrid survival, CellTiter-Glo 48 h, stronger effect = higher value
[21] = Rieske KO mouse fibroblast survival, CellTiter-Glo 72 h
[22] = at 0.000305 µM, OCI-C5x cells, with rucaparib 10 µM, 100% = cells with rucaparib alone
[23] = at 0.000305 µM, OCI-C5x cells, without rucaparib
[24] = at 0.000305 µM, OCI-P5x cells, with rucaparib 20 µM, 100% = cells with rucaparib alone
[25] = at 0.000305 µM, OCI-P5x cells, without rucaparib
[26] = at 0.00122 µM, OCI-C5x cells, with rucaparib 10 µM, 100% = cells with rucaparib alone
[27] = at 0.00122 µM, OCI-C5x cells, without rucaparib
[28] = at 0.00122 µM, OCI-P5x cells, with rucaparib 20 µM, 100% = cells with rucaparib alone
[29] = at 0.00122 µM, OCI-P5x cells, without rucaparib
[30] = at 0.00488 µM, OCI-C5x cells, with rucaparib 10 µM, 100% = cells with rucaparib alone
[31] = at 0.00488 µM, OCI-C5x cells, without rucaparib
[32] = at 0.00488 µM, OCI-P5x cells, with rucaparib 20 µM, 100% = cells with rucaparib alone
[33] = at 0.00488 µM, OCI-P5x cells, without rucaparib
[34] = at 0.0195 µM, OCI-C5x cells, with rucaparib 10 µM, 100% = cells with rucaparib alone
[35] = at 0.0195 µM, OCI-C5x cells, without rucaparib
[36] = at 0.0195 µM, OCI-P5x cells, with rucaparib 20 µM, 100% = cells with rucaparib alone
[37] = at 0.0195 µM, OCI-P5x cells, without rucaparib
[38] = at 0.0781 µM, OCI-C5x cells, with rucaparib 10 µM, 100% = cells with rucaparib alone
[39] = at 0.0781 µM, OCI-C5x cells, without rucaparib
[40] = at 0.0781 µM, OCI-P5x cells, with rucaparib 20 µM, 100% = cells with rucaparib alone
[41] = at 0.0781 µM, OCI-P5x cells, without rucaparib
[42] = at 0.313 µM, OCI-C5x cells, with rucaparib 10 µM, 100% = cells with rucaparib alone
[43] = at 0.313 µM, OCI-C5x cells, without rucaparib
[44] = at 0.313 µM, OCI-P5x cells, with rucaparib 20 µM, 100% = cells with rucaparib alone
[45] = at 0.313 µM, OCI-P5x cells, without rucaparib
[46] = at 1.25 µM, OCI-C5x cells, with rucaparib 10 µM, 100% = cells with rucaparib alone
[47] = at 1.25 µM, OCI-C5x cells, without rucaparib
[48] = at 1.25 µM, OCI-P5x cells, with rucaparib 20 µM, 100% = cells with rucaparib alone
[49] = at 1.25 µM, OCI-P5x cells, without rucaparib
[50] = at 5 µM, OCI-C5x cells, with rucaparib 10 µM, 100% = cells with rucaparib alone
[51] = at 5 µM, OCI-C5x cells, without rucaparib
[52] = at 5 µM, OCI-P5x cells, with rucaparib 20 µM, 100% = cells with rucaparib alone
[53] = at 5 µM, OCI-P5x cells, without rucaparib

Fc1cc(-c2cccc3ncc(-c4cnn(C5CCNCC5)c4)nc23)cc(F)c1CN1CCOCC1
-6.26: SSMD [9]
6160: cell count [9]
5860: cell count [8, 18]
-0.329: z-score [10, 21]
inactive: fold change [8, 16] 0.713 | plate-normalised HSF1 focus index [9] 0.613 | z-score [10, 20] -0.567 | viability [11, 22] 105% | viability [11, 23] 114% | viability [11, 26] 116% | viability [11, 27] 118% | viability [11, 30] 112% | viability [11, 31] 114% | viability [11, 34] 110% | viability [11, 35] 112% | viability [11, 39] 115% | viability [11, 42] 114% | viability [11, 43] 120% | viability [11, 46] 124% | viability [11, 47] 115%
0.777: fold change [8, 17]
8220: cell count [8, 19]
active: AC50 [1] 20.9 µM | AC50 [2] 18.7 µM | AC50 [3] 11.8 µM | AC50 [4] 9.34 µM | AC50 [5] 23.5 µM | AC50 [6] 13.2 µM | IC50 [7] 23.5 µM | viability [11, 24] 77.7% | viability [11, 25] 90.5% | viability [11, 28] 18.8% | viability [11, 29] 18.7% | viability [11, 32] 89.3% | viability [11, 33] 99.1% | viability [11, 36] 88.8% | viability [11, 37] 91.6% | viability [11, 38] 99.8% | viability [11, 40] 80.3% | viability [11, 41] 96% | viability [11, 44] 80.6% | viability [11, 45] 89.7% | viability [11, 48] 68.6% | viability [11, 49] 80.5% | viability [11, 50] 29.6% | viability [11, 51] 15.6% | viability [11, 52] 17.1% | viability [11, 53] 20.9%

CCOC(=O)N1CCN(/[N+]([O-])=N/Oc2cc(O/N=[N+](\[O-])N3CCN(C(=O)OCC)CC3)c([N+](=O)[O-])cc2[N+](=O)[O-])CC1
active: AC50 [1] 9.35 µM | AC50 [2] 23.5 µM

CCn1c(=O)c2c(nc(/C=C/c3ccc(OC)c(OC)c3)n2C)n(CC)c1=O
inactive: outcome [1] | outcome [2] | outcome [3] | outcome [5] | outcome [6] | outcome [7]

COc1ccc(C[C@@H](C)[C@@H](C)Cc2ccc(OC)c(OC)c2)cc1OC
active: AC50 [1] 1.18 µM

CNC(=O)[C@H](Cc1ccccc1)NC(=O)[C@H](CC(C)C)[C@H](CSc1cccs1)C(=O)NO
inactive: outcome [12] | outcome [5] | outcome [6] | outcome [7]

Nc1cccc(S(=O)(=O)N2CCCN(S(=O)(=O)c3ccc4c(c3)OCCO4)CC2)c1
inactive: outcome [12] | outcome [5] | outcome [7]

Cn1cc(-c2[nH]c3cc(NC(=O)[C@H](N)C4CCCCC4)cc4c3c2C=NNC4=O)cn1
6990: cell count [9]
-1.12: SSMD [9]
active: AC50 [1] 0.418 µM | AC50 [2] 1.18 µM | AC50 [3] 2.09 µM | AC50 [4] 1.18 µM | AC50 [6] 16.6 µM | IC50 [7] 4.68 µM
inactive: plate-normalised HSF1 focus index [9] 0.932

CC(=O)C1=C(O)C=C2Oc3c(C(C)=O)c(O)c(C)c(O)c3C2(C)C1=O (stereo not given)
inactive: outcome [12] | outcome [5]

NC1(Cc2ccc(Cl)cc2)CCN(c2ncnc3[nH]ccc23)CC1
0.525: fold change [8, 17]
inactive: fold change [8, 16] 0.99 | z-score [10, 20] -0.165
7540: cell count [8, 19]
-1.1: z-score [10, 21]
7470: cell count [8, 18]
active: AC50 [1] 20.9 µM | AC50 [2] 11.8 µM | AC50 [3] 14.8 µM | AC50 [4] 14.8 µM

CCCS(=O)(=O)Nc1ccc(F)c(C(=O)c2c[nH]c3ncc(-c4ccc(Cl)cc4)cc23)c1F
-0.424: z-score [10, 21]
1: fold change [8, 17]
5420: cell count [8, 18]
inactive: outcome [1] | outcome [3] | outcome [5] | outcome [7] | fold change [8, 16] 0.763 | plate-normalised HSF1 focus index [9] 1.15 | z-score [10, 20] -0.461 | viability [11, 22] 120% | viability [11, 26] 112% | viability [11, 27] 111% | viability [11, 30] 123% | viability [11, 31] 106% | viability [11, 32] 103% | viability [11, 34] 107% | viability [11, 35] 107% | viability [11, 36] 107% | viability [11, 37] 102% | viability [11, 38] 105% | viability [11, 39] 107% | viability [11, 40] 103% | viability [11, 41] 104% | viability [11, 42] 106% | viability [11, 43] 107% | viability [11, 45] 105% | viability [11, 51] 105%
active: AC50 [2] 14.8 µM | viability [11, 23] 96.8% | viability [11, 24] 95.6% | viability [11, 25] 93% | viability [11, 28] 99.5% | viability [11, 29] 96.2% | viability [11, 33] 99% | viability [11, 44] 93.7% | viability [11, 46] 49.6% | viability [11, 47] 35% | viability [11, 48] 45.5% | viability [11, 49] 10.7% | viability [11, 50] 97.9% | viability [11, 52] 49.3% | viability [11, 53] 16.3%
7100: cell count [8, 19]
6960: cell count [9]
2.8: SSMD [9]

Cn1cc(-c2ccncc2)c(-c2ccc(OCc3ccc4ccccc4n3)cc2)n1
active: AC50 [4] 23.5 µM
inactive: outcome [1] | outcome [2] | outcome [5] | outcome [7]

C[C@H](NC(=O)[C@@H](O)c1cc(F)cc(F)c1)C(=O)N[C@@H]1C(=O)N(C)c2ccccc2-c2ccccc21
inactive: outcome [1] | outcome [2] | outcome [3] | outcome [5] | outcome [6] | outcome [7]

CC(C)C[C@H](NC(=O)c1cc2ccccc2s1)C(=O)N1CCN(C(=O)[C@H](CO)NS(=O)(=O)c2ccc(Cl)cc2Cl)CC1
inactive: outcome [1]
active: AC50 [2] 20.9 µM | AC50 [4] 20.9 µM | AC50 [5] 23.5 µM

COc1cc(C(=O)NC2CCN(C)CC2)ccc1Nc1ncc2c(n1)N(C1CCCC1)CCC(=O)N2C(C)C
active: AC50 [1] 16.6 µM | AC50 [2] 7.43 µM | AC50 [4] 23.5 µM | AC50 [6] 23.5 µM
inactive: parasite % of control [13] 139% | outcome [7]
99.8%: liver cell % of control [13]

O=c1[nH]c(=O)n([C@H]2C[C@H](O)[C@@H](CO)O2)cc1/C=C/Br
inactive: period change [14] -0.01 h

C=CC(=O)Nc1cccc(Nc2nc(NC3CCC(N(C)C)CC3)nc3c2ncn3C(C)C)c1 (stereo not given)
inactive: parasite % of control [13] 15.4%
43.6%: liver cell % of control [13]

Nc1nc(N)c(N=O)c(OCC2CCCCC2)n1
6960: cell count [9]
2.32: SSMD [9]
inactive: plate-normalised HSF1 focus index [9] 1.14 | outcome [15]
